Compound activity as filed in PubChem.
Hsp90 inh – tumor Hsp90 inhibitors, primary screen, cell lysate, fluorescence polarization, NCI-N417 lysate | Heat shock protein HSP 90-alpha (Homo sapiens), P07900 | inhibition, % at 30 µM | Cy3B-geldanamycin FP displacement | 0.35% of 64,000 active;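 active = inhibition above 50%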
M1 antag – antagonists of rat M1 muscarinic receptor. Muscarinic acetylcholine receptor M1 (Rattus norvegicus), P08482. CHO-M1 cells, Fluo-4 calcium, ACh EC80 antagonist mode; hits give low values. B-score at 10 µM. 3.4% of 64,000 active;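 active = calcium fluorescence response, raw or row-and-column corrected B-score, differing from the plate sample mean either way at a set confidence level, mostly lower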
Target sequence (P08482 whole entry, looked up): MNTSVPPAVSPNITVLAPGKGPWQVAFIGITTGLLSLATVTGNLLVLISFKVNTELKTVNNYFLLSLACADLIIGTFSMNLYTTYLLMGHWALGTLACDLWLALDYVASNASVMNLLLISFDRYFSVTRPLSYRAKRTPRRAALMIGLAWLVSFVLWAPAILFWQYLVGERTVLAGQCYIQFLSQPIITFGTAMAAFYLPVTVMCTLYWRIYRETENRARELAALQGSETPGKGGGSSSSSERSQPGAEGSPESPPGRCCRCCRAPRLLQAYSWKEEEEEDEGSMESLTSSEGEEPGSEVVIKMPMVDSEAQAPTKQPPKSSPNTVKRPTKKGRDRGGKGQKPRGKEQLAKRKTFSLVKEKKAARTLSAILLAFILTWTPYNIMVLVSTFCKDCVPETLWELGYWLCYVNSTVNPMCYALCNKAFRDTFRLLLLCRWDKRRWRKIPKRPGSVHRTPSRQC
M1 agonist – M1 muscarinic receptor agonists, primary screen, CHO-M1 cells, Fluo-4 calcium, agonist mode | Fluo-4 calcium fluorescence; hits give high values | B-score at 10 µM | 3% of 64,000 active | AID 626, 2007 | Muscarinic acetylcholine receptor M1;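 active = fluorescence rise, raw or as B-score row- and column-corrected plate score, outside the 99.7% band of its plate's samples, either direction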
MMP-13 inhibitor – human MMP13 inhibitors, primary screen, biochemical, FRET peptide cleavage; Collagenase 3 (Homo sapiens), P45452; MMP-13 fTHP FRET cleavage, Mca fluorescence; inhibition, % at 4 µM; 0.07% of 65,000 active; AID 570, 2006;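 active = inhibition above the mean of compound-free control plate wells plus 3 SD, cut at about 14% in these data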
Cdc25B inh – inhibitors of Cdc25B phosphatase catalytic domain, primary screen, biochemical, OMFP fluorescence. 0.1% of 65,000 active. M-phase inducer phosphatase 2 (Homo sapiens), P30305. inhibition, %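 (compounds tested at 10 µM final in the well)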. AID 368, 2006. recombinant Cdc25B, OMFP fluorescence Ex485/Em525; in the data active = inhibition above about 50%
DUSP1 inh – MKP-1 phosphatase inhibitors, primary screen, biochemical, in vitro; Dual specificity protein phosphatase 1 (Homo sapiens), P28562; recombinant MKP-1, OMFP hydrolysis fluorescence; inhibition, %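 (compounds tested at a single concentration somewhere between 10 and 100 µM)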; 0.15% of 65,000 active; AID 374, 2006;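 active = inhibition above about 50%, limit read from the data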
Hits are given with their value; i = inactive; nt = no result given. Shown are actives, neighbours in structure and some others; about 6.1% of the full set was active somewhere.

SMILES	Hsp90 inh	M1 antag	M1 agonist	MMP-13 inhibitor	Cdc25B inh	DUSP1 inh
O=C(O)/C=C/c1ccc(O)c(O)c1	53	i	i	i	i	i
CCC(C)Nc1nc2c(c(=O)n(C)c(=O)n2C)n1Cc1cccc(C)c1 (configuration not stated)	i	13	i	i	i	i
CC1CN(c2nc3ccccc3nc2C(C#N)C(=O)NCc2ccc3c(c2)OCO3)CC(C)O1 (configuration not stated)	i	i	9.8	i	i	i
O=C(OC1CCc2ccccc2C1=O)c1ccccc1O (configuration not stated)	72	i	i	i	i	i
CCCCCCn1cc(C(=O)O)c(=O)c2ccccc21	i	i	i	i	i	i
CC(C)c1cc(Nc2cccc(O)c2)cc(C(C)C)c1O	72	i	i	i	i	i
Cc1noc(C)c1CSc1nnc2c(C)cc3ccccc3n12	i	i	1.7	i	i	i
CN1CCCC(OC(=O)c2cc(Cl)ccc2Cl)C1 (configuration not stated)	i	i	i	i	i	i
COc1ccc(S(=O)(=O)N2CCCC(C(=O)NCc3ccccn3)C2)cc1Cl (configuration not stated)	i	i	i	i	i	i
COc1cccc(/C=N/n2c(SC)nnc2-c2ccccc2)c1O	i	i	7.2	i	i	i
COc1cccc(N2C(=O)C(O)=C(C(C)=O)C2c2ccc(OC)c(OC)c2)c1 (configuration not stated)	i	0.57	i	i	i	i
CCCn1c(NC(=O)c2cccc(S(=O)(=O)N3CCCC3)c2)nc2ccccc21	i	i	i	i	i	i
CC1(C)Cc2ccccc2-c2nnc(SCC(=O)N3CCN(c4ccccc4)CC3)n21	i	i	3.3	i	i	i
O=C(c1ccc2ccccc2c1)N1CCN(c2ccc(O)cc2)CC1	92	i	i	i	i	i
CC1CCCCN1C(=O)CSc1nc(C2CC2)nc2c1cnn2-c1ccccc1 (configuration not stated)	i	i	i	i	i	i
COc1ccccc1NC(=O)c1cc2n(n1)C(C(F)(F)F)CC(c1ccc3c(c1)OCO3)N2 (configuration not stated)	i	0.8	i	i	i	i
Cc1ccc(C2C3CN(C(C)C)CC=C3C(C#N)=C(N)C2(C#N)C#N)cc1 (configuration not stated)	i	2.2	55	i	i	i
O=c1[nH]c(SCc2ccc(Cl)cc2)nc2c1CCC2	i	i	i	33	i	i
Cn1c(=O)[nH]c(=O)c2c1nc(N1CCCCCC1)n2CCSc1nc2ccccc2[nH]1	i	i	i	i	i	i
O=C(c1ccco1)N1CCN(C(=O)c2cc(-c3ccccn3)nc3ccc(Cl)cc23)CC1	i	i	5.3	i	i	i
O=C(CSc1nnc(Cc2ccccc2)n1C1CCCCC1)N1CCOCC1	i	1.1	i	i	i	i
CCCn1c(=O)c(C(=O)Nc2ccccc2C(=O)OCC)c(O)c2ccccc21	i	i	i	i	i	i
COc1cccc(/C=N/n2c(SC)nnc2-c2ccccc2)c1OC	i	i	i	i	i	i
O=C1NCCN1Cc1ccccc1F	i	i	i	i	i	i
N#CC(C(=O)NC1CCCCC1)c1nc2ccccc2nc1N1CCOCC1 (configuration not stated)	i	i	84	i	i	i
SMILES	Hsp90 inh	M1 antag	M1 agonist	MMP-13 inhibitor	Cdc25B inh	DUSP1 inh
COc1ccc(Cn2nnnc2C(c2cc3cccc(C)c3[nH]c2=O)N2CCOCC2)cc1 (configuration not stated)	i	i	i	i	52	i
O=C(O)CCCNc1cc(N2CCC3(CC2)OCCO3)c2noc3c2c1C(=O)c1ccccc1-3	i	i	6.2	i	i	i
COc1ccc(N2CCN(C(=O)C(C)(C)Oc3ccc(Cl)cc3)CC2)cc1	i	i	i	i	i	i
O=c1c2c3nc4ccccc4nc3n(CCN3CCOCC3)c2ncn1CCN1CCOCC1	i	i	2.7	i	i	i
COC(=O)C1CCN(c2nc3ccccc3nc2C(C#N)C(=O)NCCc2ccccc2)CC1 (configuration not stated)	i	i	25	i	i	i
Cc1ccc(C)c(C(=O)COC(=O)c2ccc(Br)o2)c1	i	2.2	i	i	i	i
CCN(CC)CCCNC(=O)c1cc2c(=O)n(C)c3ccccc3c2n1C	i	i	i	i	i	i
O=C1C(C=NCCCn2ccnc2)=C(O)c2ccccc21	i	i	i	i	i	i
CCN(CC)c1nc(N)c2c(N)nc3c(c2c1C#N)CC(c1ccccc1)O3 (configuration not stated)	i	2.2	i	i	i	i
Cc1cccc(-c2c3c(=O)n(C)c(=O)n(C)c3c3nnc4ccccc4n23)c1	i	i	5.2	i	i	i
C=CCn1c(SCn2nnc3ccccc3c2=O)nc2scc(-c3cccs3)c2c1=O	i	i	i	i	i	i
Cc1ccc(Cn2nnnc2CN2CCC(O)(c3ccccc3F)CC2)cc1	i	i	i	i	i	i
Cc1ccc(Cn2nnc3c(=O)n(Cc4cc(C)ccc4C)cnc32)cc1	i	i	i	i	i	i
CCOc1ccc(N2CC(C(=O)Nc3ccc(S(=O)(=O)N4CCOCC4)cc3)CC2=O)cc1 (configuration not stated)	i	i	i	i	i	i
O=C1C2C=CC=CC2=NC(=S)N1CCN1CCC(=C(c2ccc(F)cc2)c2ccc(F)cc2)CC1 (configuration not stated)	i	nt	nt	nt	nt	nt
CCn1c(Cc2ccc(OC)cc2)nnc1SCC(=O)Nc1nc2ccccc2s1	i	i	i	i	i	i
Cc1c(N=Cc2cc3c(cc2Cl)OCO3)c(=O)n(-c2ccccc2)n1C	i	i	i	i	i	i
O=S(=O)(NC1CCc2ccccc21)c1ccc(S(=O)(=O)N2CCCC2)cc1 (configuration not stated)	92	i	i	i	i	i
C=COC(=O)CSc1nc(-c2cccs2)ccc1C#N	i	2.9	i	i	i	i
O=C(c1ccco1)N1CCN(C(c2ccccc2Cl)c2nnnn2Cc2ccco2)CC1 (configuration not stated)	i	i	12	i	i	i
O=c1nc2n(c3cc(Cl)c(S(=O)(=O)N4CCOCC4)cc13)CCCCC2	i	i	i	i	i	i
COc1ccc(-c2csc(Cc3nnc4n3CCCCC4)n2)cc1	i	2.3	i	i	i	i
N#CC1=C2C=CC=CN2CC1=O	nt	i	i	i	i	i
Cc1ccc2oc(=O)c3cnn(CC(=O)N4CCCc5ccccc54)c3c2c1	i	2.1	i	i	i	i
